Reference: the supplement of paper PMC6555819

tested on: VDR:RXRa (NR concentration 270 nM, RXRa partner concentration 90 nM); experiment: PBM binding z-score (relative to random genomic background probes); higher = stronger binding; sequences stand for … in GC…GCGATTGACAGCGTAGAATGAAGG
Procedure: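 Protein-binding microarray (Agilent 4x180K custom design, double-stranded 60-nt probes: 5' GC cap, 34-nt variable region, 24-nt constant primer region; full probe sequence given). Purified or IVT nuclear receptor:RXRα heterodimers (3:1 NR:RXRα, mostly 270:90 nM) or homodimers were incubated for 1 h in PBS with 2% milk and no ligand, then detected with Alexa488 antibodies. Fluorescence from o1-orientation probes (~5 replicates averaged) was converted to z-scores against 500 random hg19 background probes. Variable regions are seed direct-repeat (DR0–DR5) sites, all their single-nucleotide variants and half-site ablations.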

Sequence	PBM binding z-score
CCGAGTAGGTTATGGTGCATTCAGGCAACGGTGA	0.0938
TAGCCTAGGTCATTCAGGGGCCAGGATAGAAAGC	2.94
CCTCCAAGGTCAATGCTAGGTCAGTGAAAGCATT	4.74
ACTATTAATTGAGACGAGGGCAACCGATAGGTTG	0.764
CCTATTAGTTGACCATAACGGCAACCGAAGCTCG	0.7
TCATATAGGTAAACAGGTGACAGTCCGTAAGTTA	0.94
GGAAAGAGGGCAAGTTGATAGCAGAGTTTGATGG	1.24
CGAACTAGGGCATTGACAGGACAGTGAATAGTAA	-0.141
ATCTCTAGGTAAGACTCAGTTCCGTGAAGAACGC	0.121
CCGACTGGGGCTAAGGTTACCATACTCAGTACGA	0.0865
CCTCGGAGGACAGAAGTTCAGAGCTGTCCGCTTT	0.197
CCTACAGGGTCAGCTAGGCCAGAGTAGGGACGGC	3.53
TCGAATAGGTTAGTCGGGGCATTCAGCCAACATA	3.04
CCGACTGGGGCAGAAAGCTTACCATACCATCCGG	-0.904
ACAGACGGGTGATGAAGGTAACTCAGGCTATCAT	0.177
TCTATTAGTTGATGGGCAACCGACGAGTCCGTTT	0.542
GCTACTGGGGCAAAGCAGGTTACCATAAGGTTGG	0.028
ATCTCTAGGTAAGACTCAGCTCAGTGAAGAACGC	-0.134
GCTTTTAGATCAAGGTTAAGAAAGACTAAGCTAA	0.374
CGTCCAAGGTGAGAGAGGTCAGTGAATGCCGAGT	5.51

Sequence	PBM binding z-score
ATCTCTAGATAACCAAGTTCAGTGAATGCCGAAC	1.16
GATACAGCGTCAAGGCCAGAGTACGCGTATTGAT	-0.35
CAAACTAGTTCAAAGGTCAAAGTCGAGCCAACCA	6.02
CCTACTGGGCCAAAGGTCATGGATTCCAATGCTC	4.85
CTCGAAAGGTCGTGCTCAAGTGAGTATACCAAAC	3.13
ACTATTCGTTGACTTAGGGCAACCGATACGACGC	0.325
TAGCCTAGGTCATTGCGCCAGTATAGTACGCATC	2.33
TCTATTAGTTCAAGGGCAACCGACGAGTCCGTTT	2.38
CCGAGTAGGTCATGGGGCATTCAGGCAACGGTGA	2.27
CGTCCAAGGTCAAGGTCAGAGAAAGAGACTCGAA	4.57
TCGAGTAGGTTACCAATGGGGCATTCTGCTTTCT	-0.0796
GGAACGAGGGCAAGTGGATAGCAGAGTTTGATGG	0.391
TGAATGAGATTATAAGATCAGGGAACGTTGCAAA	-0.491
ATATATAGGTTATCGGGTCATTCAGTTTGCGCAT	5.37
TTACCAAGGTGAGTTGAGGTCGTTGATCCAACTC	4.05
TCTTTTAGATCAACAGGAGGTTAAGAAAGATCGA	0.982
CGTCAAAGTTCAAGGTAAGGTAACAGAAAGCAGC	3.7
TCTAGCAGGCCAGAGGTTCACTCAAGAGGTACGG	0.704
CAGCCAAGGTCAGGGCCAGTATAGGAGGAACGTT	2.4
GATTCAGGGTCAAGGCCAGAGTACGCGTATTGAT	4.89
